What all share (assay): PBM; 200 nM protein, PBS
What all share (details): dsDNA, one strand shown

Assay [1] deals with NKX2-5 (Homo sapiens, UniProt P52952 125-210, R139K).
The target of assay [2] is T1, NKX2-6 (Homo sapiens, UniProt A6NCS4 118-204, R150C).
T1 sequence: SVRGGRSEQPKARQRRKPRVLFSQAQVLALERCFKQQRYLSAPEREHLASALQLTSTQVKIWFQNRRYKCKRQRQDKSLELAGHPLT

Assay [3] has as its target T2, NKX2-6 (Homo sapiens, UniProt A6NCS4 118-204).
T2 sequence: T1 sequence with C33R

In assay [4] the target is T3, NKX2-6 (Homo sapiens, UniProt A6NCS4 118-204, F151L).
T3 sequence: T1 sequence with C33R, F34L

Assay [5] concerns the target NKX3-2 (Homo sapiens, UniProt P78367 192-278, P234S).
Assay [6] has as its target NKX2-5 (Homo sapiens, UniProt P52952 125-210).
Assay [7] deals with NKX3-2 (Homo sapiens, UniProt P78367 192-278).
Assay [8] addresses HOXD13 (Homo sapiens, UniProt P35453 263-343, T313R).
In a further assay the target is PITX2 (Homo sapiens, UniProt Q99697 72-157).
Assay [9] has as its target HOXD13 (Homo sapiens, UniProt P35453 263-343).
Assay [10] addresses HOXD13 (Homo sapiens, UniProt P35453 263-343, T313A).
A further assay addresses T4, NKX2-4 (Homo sapiens, UniProt Q9H2Z4 175-261, R246Q).
T4 sequence: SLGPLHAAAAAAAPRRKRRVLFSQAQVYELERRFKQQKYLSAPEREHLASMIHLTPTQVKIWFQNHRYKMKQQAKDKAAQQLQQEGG

In assay [11] the target is ALX1 (Homo sapiens, UniProt Q15699 118-204, L144V).
The target of assay [12] is ALX1 (Homo sapiens, UniProt Q15699 118-204, L144R).
Assay [13] has as its target ALX1 (Homo sapiens, UniProt Q15699 118-204).

Positions count from the first letter of the chain named.

Chain of NKX3-2 (Homo sapiens, UniProt P78367 192-278, P234S) (P78367 192-278 P234S): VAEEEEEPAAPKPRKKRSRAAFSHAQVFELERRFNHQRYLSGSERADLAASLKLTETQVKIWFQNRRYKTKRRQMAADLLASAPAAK
Chain of NKX2-5 (Homo sapiens, UniProt P52952 125-210) (P52952 125-210): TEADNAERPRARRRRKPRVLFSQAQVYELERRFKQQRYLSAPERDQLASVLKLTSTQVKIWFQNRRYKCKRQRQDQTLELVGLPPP
Chain of NKX3-2 (Homo sapiens, UniProt P78367 192-278) (P78367 192-278): as the sequence (P78367 192-278 P234S) above, with S43P counted along it
Chain of NKX2-5 (Homo sapiens, UniProt P52952 125-210, R139K) (P52952 125-210 R139K): as the sequence (P52952 125-210) above, with R15K counted along it
Chain of HOXD13 (Homo sapiens, UniProt P35453 263-343) (P35453 263-343): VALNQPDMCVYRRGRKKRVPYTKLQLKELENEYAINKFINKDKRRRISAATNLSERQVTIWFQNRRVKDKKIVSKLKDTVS
Chain of ALX1 (Homo sapiens, UniProt Q15699 118-204) (Q15699 118-204): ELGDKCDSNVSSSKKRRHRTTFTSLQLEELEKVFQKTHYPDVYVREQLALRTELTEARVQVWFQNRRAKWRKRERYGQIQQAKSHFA
Chain of HOXD13 (Homo sapiens, UniProt P35453 263-343, T313R) (P35453 263-343 T313R): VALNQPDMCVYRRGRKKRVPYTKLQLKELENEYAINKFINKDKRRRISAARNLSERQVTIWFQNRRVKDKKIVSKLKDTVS
Chain of ALX1 (Homo sapiens, UniProt Q15699 118-204, L144V) (Q15699 118-204 L144V): as the sequence (Q15699 118-204) above, with L27V counted along it
Chain of HOXD13 (Homo sapiens, UniProt P35453 263-343, T313A) (P35453 263-343 T313A): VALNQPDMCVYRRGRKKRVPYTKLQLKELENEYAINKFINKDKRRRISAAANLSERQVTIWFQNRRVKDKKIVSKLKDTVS
Chain of ALX1 (Homo sapiens, UniProt Q15699 118-204, L144R) (Q15699 118-204 L144R): as the sequence (Q15699 118-204) above, with L27R counted along it

For the sequence CACTTAGG, the binding signal is 12.6 upbm affinity estimate (log intensity, higher = more binding, comparable within an allelic series) with NKX2-5 [1]; 11.7 upbm affinity estimate (log intensity, higher = more binding, comparable within an allelic series) in the assay with NKX2-6 [2]; 13.5 upbm affinity estimate (log intensity, higher = more binding, comparable within an allelic series) in the assay with NKX2-6 [3]; 10.8 upbm affinity estimate (log intensity, higher = more binding, comparable within an allelic series) in the assay with NKX2-6 [4]; 12.9 upbm affinity estimate (log intensity, higher = more binding, comparable within an allelic series) with NKX3-2 [5]; 12.5 upbm affinity estimate (log intensity, higher = more binding, comparable within an allelic series) in the assay with NKX2-5 [6]. Besides, the binding signal with NKX3-2 [7] was 13 upbm affinity estimate (log intensity, higher = more binding, comparable within an allelic series).

As to CGGTGGAG, the binding signal in the assay with NKX2-5 [1] was 8.95 upbm affinity estimate (log intensity, higher = more binding, comparable within an allelic series); in the assay with HOXD13 [8], 9.59 upbm affinity estimate (log intensity, higher = more binding, comparable within an allelic series); with PITX2, 8.06 upbm affinity estimate (log intensity, higher = more binding, comparable within an allelic series); in the assay with HOXD13 [9] it was 9.6 upbm affinity estimate (log intensity, higher = more binding, comparable within an allelic series); in the assay with HOXD13 [10] it was 9.64 upbm affinity estimate (log intensity, higher = more binding, comparable within an allelic series); with NKX2-5 [6] it was 9.08 upbm affinity estimate (log intensity, higher = more binding, comparable within an allelic series).

For CACTTACC, the binding signal with NKX2-5 [1] is 12.4 upbm affinity estimate (log intensity, higher = more binding, comparable within an allelic series); in the assay with NKX2-6 [2], 11.6 upbm affinity estimate (log intensity, higher = more binding, comparable within an allelic series); with NKX2-6 [3] it was 13.4 upbm affinity estimate (log intensity, higher = more binding, comparable within an allelic series); in the assay with NKX2-6 [4], 10.7 upbm affinity estimate (log intensity, higher = more binding, comparable within an allelic series); with NKX3-2 [5] it was 12.7 upbm affinity estimate (log intensity, higher = more binding, comparable within an allelic series); with NKX2-5 [6], 12.3 upbm affinity estimate (log intensity, higher = more binding, comparable within an allelic series). Also, the binding signal in the assay with NKX3-2 [7] is 12.8 upbm affinity estimate (log intensity, higher = more binding, comparable within an allelic series).

As to CGTCGGTC, the binding signal was 8.88 upbm affinity estimate (log intensity, higher = more binding, comparable within an allelic series) with NKX2-5 [1]; 9.56 upbm affinity estimate (log intensity, higher = more binding, comparable within an allelic series) with NKX2-6 [2]; 9.23 upbm affinity estimate (log intensity, higher = more binding, comparable within an allelic series) in the assay with NKX2-6 [3]; 9.36 upbm affinity estimate (log intensity, higher = more binding, comparable within an allelic series) with NKX2-6 [4]; 8.91 upbm affinity estimate (log intensity, higher = more binding, comparable within an allelic series) with NKX2-5 [6].

With ACTAAGTG, the binding signal with NKX2-5 [1] was 12.3 upbm affinity estimate (log intensity, higher = more binding, comparable within an allelic series); in the assay with NKX2-6 [2], 11.6 upbm affinity estimate (log intensity, higher = more binding, comparable within an allelic series); with NKX2-6 [3], 13.3 upbm affinity estimate (log intensity, higher = more binding, comparable within an allelic series); with NKX2-6 [4], 10.6 upbm affinity estimate (log intensity, higher = more binding, comparable within an allelic series); with NKX3-2 [5] it was 12.9 upbm affinity estimate (log intensity, higher = more binding, comparable within an allelic series); in the assay with NKX2-5 [6] it was 12.3 upbm affinity estimate (log intensity, higher = more binding, comparable within an allelic series). The binding signal with NKX3-2 [7] is 12.9 upbm affinity estimate (log intensity, higher = more binding, comparable within an allelic series).

As to CACTTGTA, the binding signal was 12.5 upbm affinity estimate (log intensity, higher = more binding, comparable within an allelic series) with NKX2-5 [1]; 11.6 upbm affinity estimate (log intensity, higher = more binding, comparable within an allelic series) with NKX2-6 [2]; 13.4 upbm affinity estimate (log intensity, higher = more binding, comparable within an allelic series) with NKX2-6 [3]; 12.9 upbm affinity estimate (log intensity, higher = more binding, comparable within an allelic series) with NKX2-4; 10.7 upbm affinity estimate (log intensity, higher = more binding, comparable within an allelic series) in the assay with NKX2-6 [4]; 12.3 upbm affinity estimate (log intensity, higher = more binding, comparable within an allelic series) with NKX2-5 [6].

Turning to CCAGCAGC, the binding signal was 8.8 upbm affinity estimate (log intensity, higher = more binding, comparable within an allelic series) with NKX2-5 [1]; 9.28 upbm affinity estimate (log intensity, higher = more binding, comparable within an allelic series) in the assay with NKX2-6 [3]; 9.29 upbm affinity estimate (log intensity, higher = more binding, comparable within an allelic series) in the assay with NKX2-6 [4]; 8.73 upbm affinity estimate (log intensity, higher = more binding, comparable within an allelic series) in the assay with NKX2-5 [6].

As to CGACTGGC, the binding signal in the assay with NKX2-5 [1] was 8.66 upbm affinity estimate (log intensity, higher = more binding, comparable within an allelic series); with NKX2-6 [2] it was 9.39 upbm affinity estimate (log intensity, higher = more binding, comparable within an allelic series); in the assay with NKX2-5 [6], 8.72 upbm affinity estimate (log intensity, higher = more binding, comparable within an allelic series).

For the sequence CAGCGTCC, the binding signal with NKX2-5 [1] is 8.7 upbm affinity estimate (log intensity, higher = more binding, comparable within an allelic series); with NKX2-6 [2], 9.46 upbm affinity estimate (log intensity, higher = more binding, comparable within an allelic series); with NKX2-5 [6] it was 8.65 upbm affinity estimate (log intensity, higher = more binding, comparable within an allelic series).

In the case of ACACGTGT, the binding signal with NKX2-5 [1] was 9.32 upbm affinity estimate (log intensity, higher = more binding, comparable within an allelic series); with ALX1 [11], 6.61 upbm affinity estimate (log intensity, higher = more binding, comparable within an allelic series); with ALX1 [12], 6.61 upbm affinity estimate (log intensity, higher = more binding, comparable within an allelic series); with ALX1 [13] it was 6.65 upbm affinity estimate (log intensity, higher = more binding, comparable within an allelic series); with NKX2-5 [6] it was 9.25 upbm affinity estimate (log intensity, higher = more binding, comparable within an allelic series).

On to GTCCCAGA, for which the binding signal in the assay with NKX2-5 [1] was 8.89 upbm affinity estimate (log intensity, higher = more binding, comparable within an allelic series); in the assay with NKX2-6 [3], 9.24 upbm affinity estimate (log intensity, higher = more binding, comparable within an allelic series); with NKX2-6 [4] it was 9.41 upbm affinity estimate (log intensity, higher = more binding, comparable within an allelic series); with NKX2-5 [6], 8.98 upbm affinity estimate (log intensity, higher = more binding, comparable within an allelic series).

Regarding CTAAGTGC, the binding signal in the assay with NKX2-5 [1] was 12.8 upbm affinity estimate (log intensity, higher = more binding, comparable within an allelic series); in the assay with NKX2-6 [2], 11.8 upbm affinity estimate (log intensity, higher = more binding, comparable within an allelic series); with NKX2-6 [3] it was 13.7 upbm affinity estimate (log intensity, higher = more binding, comparable within an allelic series); with NKX2-6 [4] it was 11 upbm affinity estimate (log intensity, higher = more binding, comparable within an allelic series); with NKX3-2 [5] it was 13 upbm affinity estimate (log intensity, higher = more binding, comparable within an allelic series); with NKX2-5 [6] it was 12.7 upbm affinity estimate (log intensity, higher = more binding, comparable within an allelic series). In addition, the binding signal in the assay with NKX3-2 [7] was 13 upbm affinity estimate (log intensity, higher = more binding, comparable within an allelic series).

Turning to GCACTTAC, the binding signal is 12.3 upbm affinity estimate (log intensity, higher = more binding, comparable within an allelic series) in the assay with NKX2-5 [1]; 11.6 upbm affinity estimate (log intensity, higher = more binding, comparable within an allelic series) in the assay with NKX2-6 [2]; 13.3 upbm affinity estimate (log intensity, higher = more binding, comparable within an allelic series) with NKX2-6 [3]; 10.6 upbm affinity estimate (log intensity, higher = more binding, comparable within an allelic series) with NKX2-6 [4]; 12.7 upbm affinity estimate (log intensity, higher = more binding, comparable within an allelic series) with NKX3-2 [5]; 12.8 upbm affinity estimate (log intensity, higher = more binding, comparable within an allelic series) in the assay with NKX3-2 [7].

With CCACGGCG, the binding signal in the assay with NKX2-5 [1] was 8.49 upbm affinity estimate (log intensity, higher = more binding, comparable within an allelic series); with NKX2-6 [2] it was 9.16 upbm affinity estimate (log intensity, higher = more binding, comparable within an allelic series); with NKX2-5 [6], 8.47 upbm affinity estimate (log intensity, higher = more binding, comparable within an allelic series).

For the sequence TAAGTGCA, the binding signal with NKX2-5 [1] was 12.6 upbm affinity estimate (log intensity, higher = more binding, comparable within an allelic series); in the assay with NKX2-6 [2] it was 11.9 upbm affinity estimate (log intensity, higher = more binding, comparable within an allelic series); in the assay with NKX2-6 [3], 13.5 upbm affinity estimate (log intensity, higher = more binding, comparable within an allelic series); in the assay with NKX2-6 [4], 10.9 upbm affinity estimate (log intensity, higher = more binding, comparable within an allelic series); with NKX3-2 [5] it was 12.8 upbm affinity estimate (log intensity, higher = more binding, comparable within an allelic series); in the assay with NKX2-5 [6], 12.4 upbm affinity estimate (log intensity, higher = more binding, comparable within an allelic series). Moreover, the binding signal with NKX3-2 [7] was 12.9 upbm affinity estimate (log intensity, higher = more binding, comparable within an allelic series).

These data come from paper PMC11006913.
